From PubChem BioAssay (NCATS)
Several values for one entry are separate records, joined by “and”; a condition that tells them apart may be missing. Equal entries are not always repeated. Records with an inconclusive call do not appear. Activity calls are given as the source filed them. The call rests on the fitted dose curve; in most records, active means well fitted inhibition curve with a large enough effect; inconclusive means small, poorly fitted or top-dose-only effect; inactive means flat fitted curve, though single readings scatter.

test system: HEK293; assay: Cytotoxic Profiling of Annotated Libraries Using Quantitative High-Throughput Screening (AID 1296008); details: Five cell lines viability, CellTiter-Glo ATP luminescence, 48-72 h; max response: active compounds read low; further: nearly all actives have a fitted effect of over 60% in size
From the text: Cell-based phenotypic screening is a commonly used approach to discover biological pathways, novel drug targets, chemical probes and high-quality hit-to-lead molecules. Many hits identified from high-throughput screening campaign are ruled out through a series of follow-up potency, selectivity/specificity, and cytotoxicity assays. Prioritization of molecules with little or no cytotoxicity for a more in-depth downstream evaluation influence the future direction of projects, so cytotoxicity profiling of the screening libraries at early stage is essential for increasing the likelihood of candidate success. […] For the annotated library, we also examined the primary targets and mechanistic pathways regularly associated with cell death. To our knowledge, this is the first study to use high-throughput screening to profile large libraries for cytotoxicity assessment in both normal and cancer cell lines. In summary, the results generated here constitutes a valuable resource for the scientific community and provides insight on identifying cytotoxic compounds with particular mechanisms of action, and prioritizing compounds with suitable cytotoxicity profile for further evaluation.
A pintool (Kalypsys) was used to transfer 23 nL of compound solution to the 1536-well assay plates. After 48 or 72 hr incubation at 37 degree Celsius, 5% CO2 and 95% humidity, 2.5 uL of CellTiter-Glo (Promega) was dispensed into each well using a dispenser (Aspect Automation, St. Paul, MN) with solenoid valves (Lee Valves, Westbrook CT). Plates were left at room temperature for 10 min before imaging the ATP-coupled luminescence using a ViewLux microplate imager (PerkinElmer, Waltham, MA).
On the % scale 0 is the no-effect control and ±100 the full control effect; potency means the concentration at half of the fitted maximal effect.

Row | SMILES | max response | outcome | Potency
1 | Cc1cc2c(cc1C1(c3ccc(C(=O)O)cn3)CC1)C(C)(C)CCC2(C)C | -8.08% (inactive) | – | –
2 | COc1cc2ncnc(Nc3cc(Br)c(O)c(Br)c3)c2cc1OC | 0.846% (inactive) | inactive | –
3 | Cc1ccc(C(=O)N(CCCN)[C@@H](c2oc3cc(Cl)ccc3c(=O)c2Cc2ccccc2)C(C)C)cc1 | – | – | 0.0662 µM (active)
4 | CN[C@@H]1[C@@H](O)[C@@H](O[C@@H]2[C@@H](O)[C@H](O[C@H]3O[C@H](CN)[C@@H](O)[C@H](O)[C@@H]3O)[C@@H](N)C[C@@H]2NC(=O)[C@@H](O)CN)OC[C@]1(C)O | 3.66% (inactive) | – | –
5 | Cc1cnc(Nc2cccc(CN3CCOCC3)c2)nc1Nc1cccc(S(=O)(=O)NC(C)(C)C)c1 | – | inactive | –
6 | O=C(Nc1cccc(Cl)c1)Nc1ncc(CCNc2ncnc3ccsc23)s1 | – | – | 16.6 µM (active)
7 | C[C@]12CC[C@@H]3c4ccc(O)cc4CC[C@H]3[C@H]1[C@@H](O)[C@@H](O)[C@H]2O | – | inactive | –
8 | C[C@@H](N)c1ccc(C(=O)Nc2ccnc3[nH]ccc23)cc1 | – | – | 23.1 µM (active)
9 | Fc1ccc(CNc2ncnc3ccc(F)cc23)cc1 | – | – | 6.51 µM (active)
10 | O=C(O)c1nc(=O)[nH]c(=O)[nH]1 | -17.5% (inactive) | – | –
11 | N#CC(c1ccc(Cl)cc1)c1c(Cl)cc(-n2ncc(=O)[nH]c2=O)cc1Cl (stereo not given) | -4.97% (inactive) | – | –
12 | CN1C(=O)C(Cc2c[nH]c3ccccc23)NC1=S (stereo not given) | 1.8% (inactive) | inactive | –
13 | Nc1ccc(-c2ccc3ncc4ccc(=O)n(-c5cccc(C(F)(F)F)c5)c4c3c2)cn1 | – | – | 0.0132 µM (active)
14 | CCC(c1ccc(O)cc1)C(CC)c1ccc(O)cc1 (stereo not given) | -1.04% (inactive) | – | –
15 | Cc1[nH]c(C=C2C(=O)Nc3ccc(S(=O)(=O)N(C)c4cccc(Cl)c4)cc32)c(C)c1C(=O)N1CCN(C)CC1 | – | – | 5.26 µM (active)
16 | COc1c(C)cnc(Cn2cnc3c(Cl)nc(N)nc32)c1C | – | – | 0.132 µM (active)
17 | O=c1cc(-c2ccc(O)c(O)c2)oc2cc(O)cc(O)c12 | – | inactive | –
18 | O=C1CCCC(=O)C1C(=O)c1ccc(C(F)(F)F)cc1[N+](=O)[O-] | 0.204% (inactive) | – | –
19 | Cc1nc(C(=O)NCC(=O)O)c(O)c2ccc(Oc3ccccc3)cc12 | -3.39% (inactive) and -0.739% (inactive) | – | –

Row | SMILES | max response | outcome | Potency
20 | OC[C@H]1O[C@@H](OCCc2ccc(O)cc2)[C@H](O)[C@@H](O)[C@H]1O | 0.731% (inactive) | – | –
21 | CC(C)n1c(C=C[C@H](O)C[C@H](O)CC(=O)O)c(-c2ccc(F)cc2)c2ccccc21 | – | – | 14.8 µM (active)
22 | COc1ccnc(CS(=O)c2nc3ccc(OC(F)F)cc3[nH]2)c1OC (stereo not given) | – | inactive | –
23 | CN1CCC(COc2cnc(-c3cccc(Cn4nc(-c5cccc(C#N)c5)ccc4=O)c3)nc2)CC1 | – | inactive | –
24 | Cc1cnc(-c2cc(N3CCN(C(=O)CCS(C)(=O)=O)CC3)ncc2Cl)c(C)c1 | 2.19% (inactive) | inactive | –
25 | O=C(CO)N1CCC(c2[nH]nc(-c3ccc(Cl)cc3)c2-c2ccncn2)CC1 | -13.1% (inactive) and -1.15% (inactive) | – | –
26 | O=C(c1ccc(C=Cc2n[nH]c3ccccc23)cc1)N1CCNCC1 | -9.22% (inactive) | – | –
27 | O=C(Nc1ncc(SCCN2CCCC2)s1)[C@]1(c2ccc(S(=O)(=O)C3CC3)cc2)C[C@@H]1C1CCCCC1 | – | – | 16.6 µM (active)
28 | CC1=C[C@@H]2[C@@H]([C@@H](O)C[C@@]3(C)[C@H]2C[C@@H](C)[C@]3(O)C(=O)CO)[C@@]2(C)Cc3cnn(-c4ccccc4)c3C=C12 | – | – | 10.3 µM (active)
29 | COc1cc2nc(-c3cc(F)ccc3O)nc(N[C@@H]3CNC[C@@H]3C(C)(C)O)c2cc1OC | – | – | 14.8 µM (active)
30 | O=C(O)c1ccc(O)c2ncc(N3CCOCC3)cc12 | 4.93% (inactive) | – | –
31 | Cc1nc(NC(=O)N2CCC[C@@H]2C(N)=O)sc1-c1csc(C(C)(C)C)n1 | – | – | 2.35 µM (active)
32 | O=C(O)Cc1cccc(OCCCN(Cc2cccc(C(F)(F)F)c2Cl)CC(c2ccccc2)c2ccccc2)c1 | – | – | 16.6 µM (active)
33 | CN1CCN(c2cccc(Nc3nc4c(-c5ccc(S(C)(=O)=O)cc5)cccn4n3)c2)CC1 | – | – | 9.2 µM (active)
34 | CN(C)CCN(C)C(=O)c1ccc(NC(=O)Nc2ccc(-c3nc(N4CCOCC4)c4ccn(CC(F)(F)F)c4n3)cc2)cc1 | -108% (inactive) | – | –
35 | CCCCCOC(=O)Nc1nc(=O)n([C@@H]2O[C@H](C)[C@@H](O)C2O)cc1F (stereo not given in full) | -5.3% (inactive) | – | –
36 | COc1ccc(CCN(C)CCCOc2ccc(S(=O)(=O)c3[nH]c4ccccc4c3C(C)C)cc2)cc1OC | -1.95% (inactive) | – | –
37 | CCc1cc(-c2n[nH]c(C)c2-c2ccc3c(c2)OCCO3)c(O)cc1O | – | – | 11.8 µM (active)
